PubChem BioAssay (NCI)
This is part of a sample that, as a whole, favours compounds with a hit. Of some 83,000 tested, about 20% had one in any assay.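 Treatment: one concentration, 48 hours, 96-well format. Scoring: percent growth, with anything below 10 considered active.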 Values without a mark were called inactive. Calls of active or inactive are those of the source.

test system: SF-539 CNS; test: NCI-60 one-dose screen, 48 h (100 = growth as untreated, 0 = no growth, -100 = all killed); conditions: 10 µM unless noted

Compound	growth
NC(CCl)=NCC12CC3CC(CC(C3)C1)C2	-11% (active)
COc1ccc2c(c1)Nc1ccccc1S2	103%
CN1CCCN(C(c2ccccc2)c2ccc(Br)cc2)CC1 (centres undefined)	75.2%
CCNc1ncnc2[nH]ncc12	96.2%
CC(C)(CC(=O)O)CC(=O)O	95%
CCc1ccccc1C(=O)N(CC)CC	94.9%
COc1cc2c(c(OC)c1OC)-c1ccc(SC)c(=O)cc1[C@@H](NC1OC(CO)C(O)C(O)C1O)CC2 (some centres undefined)	1.24% (active)
O=[N+]([O-])c1c(Cl)ncnc1Cl	88.9%
CCN(C(=O)Nc1ccccc1Cl)c1ccccc1	104%
CC(C)(C)CC1(C)NC(=O)NC1=O (centres undefined)	109%
O=C(c1ccc(Cl)cc1)N1CCCCC1	98.5%
CC(C)c1ccccc1NC(=O)N1CCC(C(C)C)CC1	111%
C=C1SC(=Nc2c(C)cccc2C)N(c2nc(Cl)nc(Cl)n2)C12CCCCC2	116%
CCCCCCCCCCCCCCCCOc1ccccc1NC(=O)CC(C)=O	94.5%
O=C(O)CC1=CCCCC1	98.4%
CCOC(=O)c1ccc(Nc2sc(C(=O)c3ccc(Br)cc3)c(N)c2C#N)cc1	-1.74% (active)
NNc1ncnc2c1ncn2C1OC(CO)C(O)C1O (centres undefined)	90.9%
NS(=O)(=O)c1cc(=O)[nH]c(=O)[nH]1	111%
CC(C)NC(=O)OCc1c(COC(=O)NC(C)C)c(-c2ccc(Cl)cc2)n2c1CCC2	16.3%
